Bioassay records deposited in PubChem BioAssay by National Center for Advancing Translational Sciences (NCATS).
Rows were chosen to be rich in hits. Some 11% of all compounds tested hit in one or more screens of this group.
3T3 cytotox: kills NIH 3T3 cells; Potency, µM (top dose mostly 96.7 µM), without a hit: top-dose activity change, negative = cytotoxicity, most hits filed as inhibitors; NIH 3T3 viability, CellTiter-Glo ATP luminescence, 48-72 h; hit rate 4.3% among 94,000; note: % is set by controls: 0 for no effect and ±100 for the full control effect; nearly all actives have a fitted effect of over 55% in size
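First NIH 3T3 cells are plated at 400 cells/well; next compound is pinned in; then plates incubate 48 or 72 hr at 37 °C; finally CellTiter-Glo is added and luminescence read after 10 min.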
HEK293 tox: HEK 293 cell cytotoxicity; HEK 293 viability, ATP luminescence (CellTiter-Glo), 48-72 h; Potency, µM (series often up to 115 µM), for inactives: at the top dose activity change, negative = cytotoxicity, most hits filed as inhibitors; hit rate 6.6% among 94,000; note: % is set by controls: 0 for no effect and ±100 for the full control effect; nearly all actives have a fitted effect of over 60% in size
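Pintool-delivered compounds were incubated with HEK 293 cells (250 cells/well) at 37 degree Celsius for 48 or 72 hr. ATP-dependent luminescence (CellTiter-Glo) then reported remaining viable cells.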
NPR1 antag: antagonists of human natriuretic peptide receptor Npr1; HEK293 hNpr1 GloSensor cGMP, ANP-stimulated luminescence; Potency, µM (series often up to 46.3 µM), for the others: top-dose activity change, negative = inhibition, hits mostly inhibitors; hit rate 1.6% among 76,000; AID 1347048; calls by dose curve; note: % is set by controls: 0 for no effect and ±100 for the full control effect; nearly all actives have a fitted effect of over 60% in size
Target sequence (P16066 whole entry, looked up): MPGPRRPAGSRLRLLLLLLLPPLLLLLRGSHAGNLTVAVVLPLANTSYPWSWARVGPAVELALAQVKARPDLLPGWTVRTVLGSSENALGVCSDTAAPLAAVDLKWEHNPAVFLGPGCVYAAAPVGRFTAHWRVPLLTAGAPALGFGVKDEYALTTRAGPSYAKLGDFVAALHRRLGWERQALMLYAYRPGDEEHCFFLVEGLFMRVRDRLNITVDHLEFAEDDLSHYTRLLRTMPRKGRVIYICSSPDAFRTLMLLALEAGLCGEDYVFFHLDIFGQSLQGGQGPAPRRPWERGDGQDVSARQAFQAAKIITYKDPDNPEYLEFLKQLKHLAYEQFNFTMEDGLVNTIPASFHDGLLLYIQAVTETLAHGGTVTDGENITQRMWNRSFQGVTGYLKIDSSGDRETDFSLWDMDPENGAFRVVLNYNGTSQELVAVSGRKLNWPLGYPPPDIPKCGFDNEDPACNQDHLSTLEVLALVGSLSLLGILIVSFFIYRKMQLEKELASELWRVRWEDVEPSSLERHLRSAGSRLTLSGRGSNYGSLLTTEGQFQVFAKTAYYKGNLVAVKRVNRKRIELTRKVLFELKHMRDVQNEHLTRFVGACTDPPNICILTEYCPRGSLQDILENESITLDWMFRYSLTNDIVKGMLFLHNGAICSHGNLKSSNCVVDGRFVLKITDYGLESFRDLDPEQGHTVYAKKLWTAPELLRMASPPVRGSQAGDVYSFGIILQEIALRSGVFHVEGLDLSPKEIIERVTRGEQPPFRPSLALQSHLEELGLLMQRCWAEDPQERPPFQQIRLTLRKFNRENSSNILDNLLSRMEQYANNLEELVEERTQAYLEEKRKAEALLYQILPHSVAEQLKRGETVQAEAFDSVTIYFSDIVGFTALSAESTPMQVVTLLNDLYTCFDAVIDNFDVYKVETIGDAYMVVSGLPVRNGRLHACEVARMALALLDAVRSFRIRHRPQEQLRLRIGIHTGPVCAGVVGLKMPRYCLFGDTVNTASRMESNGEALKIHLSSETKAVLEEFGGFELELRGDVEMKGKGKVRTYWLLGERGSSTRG
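Compound pre-incubated 30 min at room temperature on GloSensor-loaded HEK293 cells stably carrying hNpr1 and the pGS-40F cGMP biosensor. Stimulation uses hNppA at 0.1 nM final; luminescence is taken at baseline and 20 min post-agonist.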
FLuc inh-1: blocks purified firefly luciferase enzyme activity. purified P. pyralis luciferase, luminescence, biochemical. Potency, µM (titrated, usually from 115 µM), actives largely listed as inhibitors. hit rate 2.5% among 76,000; note: % is set by controls: 0 for no effect and ±100 for the full control effect; nearly all actives have a fitted effect of over 65% in size
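Luminescence read by CCD imaging after purified firefly luciferase (10nM final) was added to substrate buffer holding 10uM D-luciferin and 10uM ATP, pH 7.5, pre-dosed with compound.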
FLuc SDR no ATP: firefly luciferase binding stabilization, ATP absent; shares compounds with FLuc inh-1; Purified FLuc-C-HiBiT, Nano-Glo HiBiT luminescence, no ATP; Potency, µM (series often up to 32.7 µM), without a hit: top-dose activation (signal gain), usual class: activators; hit rate 7.8% among 1,300; AID 1963318; note: nearly all actives have a fitted effect of over 55% in size
FLuc SDR ATP: binders stabilizing firefly luciferase, plus ATP; shares compounds with FLuc inh-1; purified FLuc-C-HiBiT + ATP, HiBiT complementation luminescence; Potency, µM (top dose mostly 32.7 µM), for the others: at the highest dose activation (gain of signal), hits mostly activators; hit rate 8.7% among 1,300; AID 1963319;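 note: signal reports ligand binding via conformational change of the enzyme rather than luciferase catalysis; % of control where 0% means no effect; nearly all actives have a fitted effect of over 55% in size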
FLuc inh-2: inhibitors of firefly luciferase enzymatic activity | shares compounds with FLuc inh-1 | purified FLuc-C-HiBiT enzyme, luciferin luminescence | Potency, µM (top dose mostly 32.7 µM), without a hit: at the top dose activity change, negative = inhibition, hits mostly inhibitors | hit rate 42% among 1,300; note: % is set by controls: 0 for no effect and ±100 for the full control effect; nearly all actives have a fitted effect of over 70% in size
Starred values were filed as active, the others as inactive; [ ] = remark or other dose. Unless noted, calls come from the whole dose curve; as a rule, active = well fitted curve in the direction sought with a large enough effect; inconclusive = small, poorly fitted or top-dose-only effect, or another doubt; inactive = no such curve, though single readings can be large; an effect the other way counts as inactive or inconclusive. Potency is the fitted concentration of half-maximal effect.

How did COc1ccc(CCNC(=O)c2cc3c(=O)[nH]c(C)cn3n2)cc1OC do in these assays?
3T3 cytotox: -13.3%; HEK293 tox: 0.7%; NPR1 antag: 7.1%; FLuc inh-1: inactive

Results for O=C(Cn1ccn2nc3c(c2c1=O)CCCC3)Nc1ccc(C(F)(F)F)cc1 ?
3T3 cytotox: -17.5%; HEK293 tox: inconclusive; NPR1 antag: -17.7%; FLuc inh-1: inactive

Results for CC1CCCN(c2ncnc3c2cnn3-c2ccccc2)C1 (centres undefined) ?
FLuc SDR no ATP: 2.48µM*; FLuc SDR ATP: inconclusive; FLuc inh-2: 0.442µM*

What do the screens show for `Cc1nnc(CN(C)c2ccc(-c3nc(-c4cccc(Cl)c4)no3)cn2)o1`?
3T3 cytotox: inconclusive; HEK293 tox: inconclusive; NPR1 antag: 11.2µM*; FLuc inh-1: 1.12µM*; FLuc SDR no ATP: 17.0%; FLuc SDR ATP: 17.7%; FLuc inh-2: 4.95µM*

Results for Cc1ccc(-c2nc(C(=O)N3CCN(c4ccccc4)CC3)no2)cc1 ?
3T3 cytotox: inconclusive; HEK293 tox: inconclusive; NPR1 antag: -1.6%; FLuc inh-1: 12.6µM*; FLuc SDR no ATP: 26.3%; FLuc SDR ATP: 13.0%; FLuc inh-2: inconclusive

What do the screens show for `Cc1oc(C(O)c2cncnc2)nc1C(=O)Nc1ccc2c(c1)NC(=O)CO2` (centres undefined)?
3T3 cytotox: inconclusive; HEK293 tox: -10.8%[172 µM]; NPR1 antag: -0.8%[70.6 µM]; FLuc inh-1: inactive

Results for COc1ccccc1C(=O)NC[C@H]1COCc2nc3cc(C)ccc3n21 ?
3T3 cytotox: -22.9%[138 µM]; HEK293 tox: inconclusive; NPR1 antag: -2.3%[70.6 µM]; FLuc inh-1: inactive

What do the screens show for `O=C(c1ccc(Cl)cc1)N1CCn2c(nn(-c3ccc([N+](=O)[O-])cc3)c2=O)C1`?
3T3 cytotox: inactive; HEK293 tox: inactive

Results for Cc1ccc(C(=O)N2CCC(C(=O)N3CCC(N4CCCC4=O)CC3)CC2)cc1 ?
3T3 cytotox: -23.7%; HEK293 tox: -8.1%

Results for CC(C)NC(=O)N1CCC2(CC1)CN(C(=O)Cc1cccc(O)c1)Cc1ccccc1O2 ?
3T3 cytotox: inconclusive; HEK293 tox: -22.4%

What do the screens show for `CCNc1cc(N2CCC(CCC(=O)O)CC2)ncn1`?
3T3 cytotox: -8.0%; HEK293 tox: 10.8%; NPR1 antag: 0.0%; FLuc inh-1: 31.6µM*; FLuc SDR no ATP: 12.8%; FLuc SDR ATP: 9.89µM*; FLuc inh-2: 5.56µM*

What do the screens show for `COc1ccc(CC(=O)N(C)Cc2ccc(F)cc2)cc1`?
3T3 cytotox: -24.7%[138 µM]; HEK293 tox: inconclusive; NPR1 antag: -1.6%[70.6 µM]; FLuc inh-1: inactive

Results for Cc1cccc(-c2noc(CCC(=O)N3CCC(C)(c4noc(-c5ccncc5)n4)CC3)n2)c1 ?
3T3 cytotox: inconclusive; HEK293 tox: inconclusive; NPR1 antag: inconclusive; FLuc inh-1: inactive

Results for O=C(Cn1nc2c(cc1=O)CCCC2)NCCc1ccco1 ?
3T3 cytotox: inactive; HEK293 tox: 4.4%; NPR1 antag: 8.6%; FLuc inh-1: inactive

Results for CC1CCN(C(=O)C[C@@H]2O[C@H](CNC(=O)C3CC3)[C@@H](O)[C@H]2O)CC1 ?
3T3 cytotox: -8.6%[174 µM]; HEK293 tox: 3.1%[172 µM]; NPR1 antag: 2.8%[70.6 µM]; FLuc inh-1: inactive

How did Cc1ccc(OCC(=O)NCCC2CCN(C(=O)Nc3ccccc3C)CC2)cc1 do in these assays?
3T3 cytotox: -6.8%; HEK293 tox: -9.5%; NPR1 antag: -0.4%; FLuc inh-1: inactive

What do the screens show for `O=C(c1ccccn1)N1CCC(N2C(=O)C(O)C23CCCCC3)CC1` (centres undefined)?
3T3 cytotox: inactive; HEK293 tox: 0.7%; NPR1 antag: 7.7%; FLuc inh-1: inactive

How did COc1ccc(CCNC(=O)c2ccc3nnc(-c4ccc(Cl)cc4)n3c2)cc1 do in these assays?
3T3 cytotox: -21.4%; HEK293 tox: -6.4%

What do the screens show for `COc1ccc(C(=O)Nc2ccc(-c3nc4ccccc4s3)c(Cl)c2)cc1Cl`?
FLuc SDR no ATP: 13.6%; FLuc SDR ATP: 10.9%; FLuc inh-2: -12.0%

How did CN(C(=O)CN1C(=O)C(c2ccccc2)=NC12CCCCC2)c1ccccc1 do in these assays?
3T3 cytotox: -7.8%; HEK293 tox: inconclusive; NPR1 antag: -7.8%; FLuc inh-1: inactive

Results for COc1cccc(-c2n[nH]c3c2CC(=O)N(Cc2ccccc2)C3)c1 ?
3T3 cytotox: inconclusive; HEK293 tox: -6.3%[172 µM]; NPR1 antag: -3.3%[70.6 µM]; FLuc inh-1: inactive

Results for CC1=C[C@@H](CNC(=O)CC(C)(C)CC(=O)O)[C@H](C(C)C)C[C@H]1Cc1nc2ccccc2[nH]1 ?
3T3 cytotox: inactive; HEK293 tox: -19.9%; NPR1 antag: 2.1%; FLuc inh-1: inactive

Results for CCOc1ccc(C(=O)NC2CCN(c3cnn(C)c(=O)c3)CC2)cc1 ?
3T3 cytotox: -16.8%; HEK293 tox: -16.0%; NPR1 antag: -0.7%; FLuc inh-1: inactive

Results for C=C1[C@H](CO)[C@@H](O)C[C@@H]1n1cnc2c(=O)[nH]c(N)nc21 ?
FLuc SDR no ATP: 13.0%; FLuc SDR ATP: 9.6%; FLuc inh-2: 5.8%

What do the screens show for `O=C(NCCC1CCN(C(=O)Nc2cc(F)cc(F)c2)CC1)c1ccc(F)cc1`?
3T3 cytotox: inconclusive; HEK293 tox: inconclusive; NPR1 antag: -22.5%; FLuc inh-1: 14.1µM*; FLuc SDR no ATP: 16.8%; FLuc SDR ATP: 11.4%; FLuc inh-2: -17.7%

What do the screens show for `O=C(Cc1cccc(Cl)c1)N1CCCC1C(=O)N1CCCC1c1nc2ccncc2[nH]1` (centres undefined)?
3T3 cytotox: -0.1%; HEK293 tox: inactive

Results for COc1cc(OC)cc(C(=O)Nc2cc(-c3nc4ccccc4s3)ccc2OC)c1 ?
FLuc SDR no ATP: 13.4%; FLuc SDR ATP: 8.1%; FLuc inh-2: -13.2%

How did OCc1cn(CC2CCN(c3ncnc4nc[nH]c34)CC2)nn1 do in these assays?
3T3 cytotox: inactive; HEK293 tox: -3.7%; NPR1 antag: 3.1%; FLuc inh-1: inactive; FLuc SDR no ATP: 9.2%; FLuc SDR ATP: 7.5%; FLuc inh-2: -2.3%

How did Cc1ccc2oc(C(=O)Nc3cccc(-c4nc5ccccc5s4)c3)c(C)c2c1 do in these assays?
FLuc SDR no ATP: 16.5%; FLuc SDR ATP: inconclusive; FLuc inh-2: inconclusive
